SARS PLP yeast: qHTS of Yeast-based Assay for SARS-CoV PLP; S. cerevisiae expressing SARS-CoV PLpro, growth rescue; AID 485353, 2010; Potency, µM (highest dose often 32.9 µM), for inactives: at the top dose activity, positive = growth rescue, hits mostly activators; 330,000 compounds, 0.19% hits; calls by dose curve; note: potency is the fitted concentration of half-maximal effect; 0% is about no effect; nearly all actives have a fitted effect of over 55% in size
HCV inhibitor: qHTS Assay for Inhibitors of Hepatitis C Virus (HCV); Potency, µM (doses to about 41.8 µM), for inactives: at the highest dose activity change, negative = inhibition, hits mostly inhibitors; AID 651820, 2012; Huh7.5.1 HCVcc-Cre infection, luciferase reporter, 44 h; 340,000 compounds, 3.4% hits; note: potency is the fitted concentration of half-maximal effect; % is set by controls: 0 for no effect and ±100 for the full control effect
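1,000 cells/well; 4 h culture; + compound; + HCVcc-Cre (~0.5 moi); 44 h; luciferase substrate, RT 15 min; read 15 sec.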
Pf growth 96h: Primary qHTS for delayed death inhibitors of the malarial parasite plastid, 96 hour incubation. 320,000 compounds, 6.9% hits. P. falciparum luciferase reporter growth, 96 h. Potency, µM (highest dose often 28.7 µM), without a hit: at the highest dose activity change, negative = inhibition, hits mostly inhibitors. AID 504834, 2011; note: potency is the fitted concentration of half-maximal effect; % is set by controls: 0 for no effect and ±100 for the full control effect
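Compounds incubated with erythrocytes infected by luciferase-expressing P. falciparum (2% hematocrit, 0.05% parasitemia final) for 96 hours, 37 C in 5% CO2. Growth inhibition scored as decreased luciferase luminescence.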
HCMV inh: qHTS Assay for inhibitors of the human cytomegalovirus (HCMV); HFF cells, HCMV-luciferase reporter, 72 h; hits give low values; activity change, negative = inhibition, % at 57.5 µM; AID 1259415, 2018; 410,000 compounds, 4.5% hits; in the data active = activity change below about -60%; inconclusive = no clear call, values can overlap the other calls; inactive = above about -39%; note: % is set by controls: 0 for no effect and ±100 for the full control effect
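Compounds were evaluated in HFFs infected with an HCMV luciferase reporter virus (MOI 1 PFU/cell). Luciferase in lysates collected 72 h post infection served as the replication measure.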
Sm TGR block: qHTS Assay for the Inhibitors of Schistosoma Mansoni Peroxiredoxins | purified TGR, DTNB reduction, TNB absorbance 405 nm | Potency, µM (series often up to 114 µM), without a hit: top-dose activity change, negative = inhibition, actives largely listed as inhibitors | 360,000 compounds, 3% hits; note: potency is the fitted concentration of half-maximal effect; % is set by controls: 0 for no effect and ±100 for the full control effect; nearly all actives have a fitted effect of over 60% in size
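First, TGR (20 nM dispensed) and NADPH were mixed with compound. Second, a 15 min room-temperature incubation followed. Third, further NADPH and then DTNB were added to start the reaction. Finally, TNB absorbance was monitored kinetically.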
Pf growth 48h: Primary qHTS for delayed death inhibitors of the malarial parasite plastid, 48 hour incubation | AID 504832, 2011 | Potency, µM (highest dose often 28.7 µM), for the others: top-dose activity change, negative = inhibition, hits mostly inhibitors | P. falciparum luciferase growth in erythrocytes, 48 h | 310,000 compounds, 5.9% hits; note: potency is the fitted concentration of half-maximal effect; % is set by controls: 0 for no effect and ±100 for the full control effect
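Here the parasites carry a stable luciferase gene and grow inside erythrocytes in Albumax-based RPMI medium with compound for one erythrocytic cycle. Activity is scored as loss of luminescent signal.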
* = called active by the depositor; ? = inconclusive; nt = no result given; [ ] = another dose, or the depositor's remark. Hits are enriched below; roughly 15% of the tested compounds scored in any of these assays. Unless noted, calls come from the whole dose curve; as a rule, active = well fitted curve in the direction sought with a large enough effect; inconclusive = small, poorly fitted or top-dose-only effect, or another doubt; inactive = no such curve, though single readings can be large; an effect the other way counts as inactive or inconclusive.

SMILES	SARS PLP yeast	HCV inhibitor	Pf growth 96h	HCMV inh	Sm TGR block	Pf growth 48h
CNc1cc(C)nc(-n2nc(C)cc2C)n1	1.5%	3.6%	4.65µM*	?	8.9%	8.28µM*
Cc1ccc(S(=O)(=O)NCCC2=CCCCC2)cc1C(N)=O	nt	?	10.4µM*	-74.9*	-2.2%	14.9%
CCC(=O)N1CCC1(C)C(=O)Nc1nccs1 (stereo unspecified)	nt	nt	nt	8.3	nt	nt
Cc1ccc(/C=N/NC(=O)c2cccc(S(=O)(=O)N3CCOCC3)c2)o1	-0.1%	7.8%	-21.9%[5.75 µM]	-15.8	-17.6%	-15.3%
CC(C)OCCCN1CC(=O)N2C(c3ccccc3)c3[nH]c4ccccc4c3C[C@H]2C1=O (stereo partly specified)	-2.8%	23.0%	?	46.6	6.1%	9.28µM*
CCn1cc(C(=O)O)c(=O)c2cc(F)c(N3CCN(C(=S)NC(=O)c4c(OC)cccc4OC)CC3)cc21	0.6%	-28.1%	-1.5%	5.6	-3.2%	?
Cc1ccc(NC(=O)CN2CCN(C(=O)c3ccco3)CC2)cc1S(=O)(=O)N(C)C	nt	-2.1%	nt	3.7	nt	nt
COc1cccc(/C=N/NC(=O)CSCC(=O)Nc2ccccc2)c1O	10.1%	25.1µM*	?	-93.1*	0.0%	?
Cc1cccc(N2C(=O)CC(Sc3nnc(C)s3)C2=O)c1 (stereo unspecified)	-123.6%	?	-8.2%	6.3	3.55µM*	9.3%
NS(=O)(=O)c1ccc(NC(=O)c2ccc(S(=O)(=O)N3CCCCC3)cc2)cc1	2.1%	-7.1%	nt	0.0	nt	nt
O=C1CC(N2CCC(c3nc4ccccc4o3)CC2)C(=O)N1c1ccc(F)cc1 (stereo unspecified)	-4.8%	-5.0%	23.2%[5.75 µM]	41.7	-19.3%	-13.7%
O=C1NC(=S)N/C1=C/c1ccc2ccccc2c1	-5.7%	7.9%	-14.2%	0.8	3.9%	9.2%
CCN(CC)C(=O)c1ccc2nc3ccccc3nc2c1	3.2%	-5.3%	64.4%	-95.0*	8.2%	59.5%
O=C(NCc1ccco1)C1CCCN(S(=O)(=O)c2cc(Cl)ccc2Cl)C1 (stereo unspecified)	9.5%	?	20.2%	15.7	3.7%	-8.5%
CCOC(=O)C1=C(C)N=c2s/c(=C/c3ccc(OCC(=O)O)cc3)c(=O)n2C1c1ccc(F)cc1 (stereo unspecified)	-0.9%	-10.1%	?	-20.9	-13.3%	3.29µM*
COc1ccc(C)cc1CN(C)c1ccc(S(=O)(=O)N2CCN(C)CC2)cn1	2.0%	?	?	-11.6	-0.7%	10.4µM*
Cc1cc(/C=N/Nc2ccc([N+](=O)[O-])cn2)c(C)n1-c1ccc(C(=O)O)cc1	0.4%	8.1%	?	-4.5	35.5µM*	45.8%
Cc1ccc(-c2onc(C)c2C)cc1S(=O)(=O)N1c2ccccc2CC1C (stereo unspecified)	nt	nt	nt	-38.8	4.1%	nt
CCOC(=O)c1ccc(N2C(=O)c3[nH]nc(-c4ccc(C)cc4)c3C2c2cccs2)cc1 (stereo unspecified)	nt	nt	nt	?	3.7%	nt
O=C(CNCC(=O)Nc1ccc(F)c(F)c1F)Nc1ccc(F)c(F)c1F	0.4%	13.6%	56.7%	-82.8*	3.9%	-0.7%
O=C(CSc1nnc(-c2ccco2)o1)c1ccc(F)c(F)c1	5.9%	7.8%	11.0%	-3.0	-20.3%	6.4%
Cc1ccc(Cn2c(O)c(N=O)c3ccccc32)cc1	0.5%	1.7%	?	?	nt	?
O=C(NC[C@@H]1CC[C@@H](Cc2ccc(-c3ccccc3)cc2)O1)Nc1ccc(Br)cc1	-12.7%	5.01µM*	nt	-25.6	nt	nt
CCOC(=O)c1ccc2nc(C)c3c(c2c1)OC(C)C3 (stereo unspecified)	0.4%	10µM*	7.4%	-36.5	5.4%	?
O=S(=O)(c1cc(Cl)ccc1Cl)N1CCN(Cc2ccc3c(c2)OCO3)CC1	-2.9%	-26.8%	10.4µM*	6.9	5.8%	nt
SMILES	SARS PLP yeast	HCV inhibitor	Pf growth 96h	HCMV inh	Sm TGR block	Pf growth 48h
Cc1ccn(CC(=O)N2CCCC(N3CCN(c4cccc(C(F)(F)F)c4)CC3)C2)n1 (stereo unspecified)	nt	nt	nt	35.4	nt	nt
N=c1n(Cc2ccccc2)c2ccccc2n1Cc1ccccc1	16.2%	?	?	?	2.4%	10.4µM*
COC(=O)C(NC(=O)c1cccnc1Cl)C(C)C (stereo unspecified)	0.8%	-6.4%	31.9%	-6.1	1.1%	70.3%
COc1ccc(C)cc1NC(=O)c1cc2c(=O)n(Cc3cccnc3)ccc2nc1C	nt	nt	nt	-15.4	-1.5%	nt
NC(=O)C1CCN(C(=O)CCC(=O)N2CCOc3ccc(Cl)cc32)CC1	2.3%	17.2%	?	13.8	-1.6%	10.8%
CC1NC(=O)COC1c1ccccc1 (stereo unspecified)	nt	nt	nt	-15.0	nt	nt
Cc1c(C(=O)Nc2ccccc2)cnn1-c1ccccc1	nt	-3.3%	nt	159.3	nt	nt
CCS(=O)(=O)N1CCC(C(=O)NCc2ccco2)CC1	-1.4%	19.2%	-153.0%	31.2	0.0%	0.6%
O=C(c1ccco1)N(Cc1cccc([N+](=O)[O-])c1)c1ccc(Br)cc1	-0.3%	5.7%	?	-4.9	-25.4%	-17.7%
O=C(CSCc1ccc(F)cc1)N1CCN(c2ccc(Cl)cc2)CC1	nt	nt	nt	?	1.8%	nt
Cc1ccc(N=C2NC(=O)/C(=C/c3cccn3C)S2)cc1C	-0.3%	-25.4%	13.1µM*	?	2.0%	?
COc1ccc(C(=O)/C=C/C(=O)N(CC(=O)NC2CCCCC2)Cc2cccs2)c(O)c1	-2.3%	-15.9%	14.4%	-99.7*	1.58µM*	?
Cn1nc(-c2ccccc2)cc1NC(=O)[C@@H]1O[C@H](CO)[C@H](O)[C@H](O)[C@H]1O	nt	nt	nt	-10.6	nt	nt
Cc1cc(N2CCN(c3ccccc3)CC2)n2ncnc2n1	0.0%	9.8%	-5.2%	?	-6.4%	11.7%
O=C(NC1CCCC1)c1ccc(Cl)c(S(=O)(=O)N2CCOCC2)c1	4.7%	-9.9%	8.9%	-11.7	-2.3%	4.65µM*
COC(=O)c1c(NC(=O)CCS(=O)(=O)c2ccccc2)sc2c1CCN(C)C2	0.6%	-16.1%	?	-90.1*	?	13.1µM*

Screens (PubChem BioAssay)
